According to PubChem BioAssay (NCATS):
Results filed as inconclusive are left out. A call without a number means that no potency is given here. Calls of active or inactive are those of the source. Calls follow the shape of the dose curve; as a rule, active = well fitted cell-killing curve with a large enough effect; inconclusive = small, poorly fitted or top-dose-only effect; inactive = flat fitted curve, though single readings scatter.

Experiment: Cell Viability - LYMP2-018 (AID 985);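 also: compound exposure lasted 24 hr at 37 °C; nearly all actives have a fitted effect of over 50% in size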
Settings: LYMP2-018 lymphoblastoid cells, viability (qHTS); series mostly up to 92.2 µM
Source text: NIH Chemical Genomics Center [NCGC]
NIH Molecular Libraries Screening Centers Network [MLSCN]
National Institutes of Environmental Health Sciences [NIEHS]
National Toxicology Program [NTP]
We have developed a 1536-well cell-based assay for quantitative high throughput screening (qHTS) against a number of cell lines to determine in vitro cytotoxicity of small molecules. This particular assay uses a human lymphoblastoid cell line (LYMP2-018) purchased from Coriell Institute for Medical Research.
NCGC Assay Protocol Summary:
The CellTiter-Glo luminescent cell viability assay (Promega) is a homogeneous method to measure the number of viable cells in culture. The end point readout of this assay is based on quantitation of intracellular ATP, an indicator of metabolic activity, using the luciferase reaction. Luciferase catalyzes the oxidation of beetle Luciferin to oxyluciferin and light in the presence of ATP. The luminescent signal is proportional to amount of ATP present.
Using the CellTiter-Glo luminescent cell viability assay, the amount of cellular ATP was measured in the lymphoblastoid cell line with complete culture medium following compound treatment for 24 hours. The assay was performed in opaque white Kalypsys 1536-well plates. In the screen, tetraoctylammonium bromide was used as positive control. Library compounds were measured for their ability to cause acute toxicity in the cell line, as reflected by a decrease in intracellular ATP levels, in a concentration-dependent manner. […] AC50 values were determined from concentration-response data modeled with the standard Hill equation.
qHTS protocol for CellTiter Glo lymphoblastoid cellular assay
[Step] [Parameter] [Value] [Description]
1. Reagent; 5 uL; 2500 lymphoblastoid cells/well
2. Time; 5 hr; 37 C incubation
4. Controls; 23 nL; Tetraoctylammonium bromide 6.4pM to 92 uM
5. Time; 24 hr; 37 C incubation
6. Reagent; 5 uL; CellTiter Glo reagent
7. Time; 30 min; Room Temperature
8. Detection; Luminescence; Viewlux plate reader
Keywords: cell viability, cytotoxicity, lymphoblastoid cell line, luminescence, NTPHTS, NTPHTS_NCGC, NIEHS, DSSTox, MLSMR, MLSCN, NIH Roadmap, qHTS, NCGC
Potency is read from the fitted curve at half-maximal effect.

Question: With `C#C[C@]1(O)CC[C@H]2[C@@H]3CCc4cc(O)ccc4[C@H]3CC[C@@]21C` as the compound, how does the Potency read?
Answer: Its Potency is “inactive”.

Question: Which Potency does the source give for `COc1cc(/C=C/C(=O)CC(=O)/C=C/c2ccc(O)c(OC)c2)ccc1O` here?
Answer: The Potency was 39.8 µM (active).

Question: With `CC1(C)S[C@@H]2[C@H](NC(=O)[C@H](N)c3ccccc3)C(=O)N2[C@H]1C(=O)O` as the compound, how does the Potency read?
Answer: Its Potency is “inactive”.

Question: For `Nc1ccc(O)c([N+](=O)[O-])c1`, which Potency is on record?
Answer: The Potency was “inactive”.

Question: For `CC(C)NCC(O)COc1cccc2ccccc12` (configuration not stated), which Potency is on record?
Answer: Its Potency is “inactive”.

Question: With `CN1CCC[C@H]1c1cccnc1` as the compound, how does the Potency read?
Answer: Its Potency is “inactive”.

Question: For `c1ccc2sc(SSc3nc4ccccc4s3)nc2c1`, which Potency is on record?
Answer: Its Potency is “inactive”.

Question: For `c1cnc2c(c1)ccc1cccnc12`, which Potency is on record?
Answer: Its Potency is 25.1 µM (active).

Question: With `CN(C)c1ccc(C(=C2C=CC(=[N+](C)C)C=C2)c2ccccc2)cc1` as the compound, how does the Potency read?
Answer: Its Potency is 0.199 µM (active).

Question: With `O=C(O)c1cc(O)c(O)c(O)c1` as the compound, how does the Potency read?
Answer: The Potency was “inactive”.

Question: For `CN(C)c1ccc(N=NS(=O)(=O)O)cc1`, which Potency is on record?
Answer: Its Potency is “inactive”.

Question: For `CCCCCCCCCCCCCCCCCC(=O)O`, which Potency is on record?
Answer: Its Potency is “inactive”.

Question: With `CCCOC(=O)c1ccc(O)cc1` as the compound, how does the Potency read?
Answer: The Potency was “inactive”.

Question: With `NCCO` as the compound, how does the Potency read?
Answer: The Potency was “inactive”.

Question: Which Potency does the source give for `Nc1ccc([N+](=O)[O-])cc1O` here?
Answer: The Potency was “inactive”.

Question: Which Potency does the source give for `O=c1cc(-c2ccccc2)oc2ccccc12` here?
Answer: Its Potency is “inactive”.

Question: Which Potency does the source give for `N=C1N=C(N)c2cc3ccccc3cc21` here?
Answer: Its Potency is 39.8 µM (active).

Question: Which Potency does the source give for `O=C(O)/C=C\C(=O)O` here?
Answer: Its Potency is “inactive”.

Question: Which Potency does the source give for `S=c1[nH]c2ccccc2s1` here?
Answer: The Potency was “inactive”.

Question: With `Nc1ccc(O)c(C(=O)O)c1` as the compound, how does the Potency read?
Answer: The Potency was “inactive”.

Question: Which Potency does the source give for `CN(C)CCC(c1ccc(Cl)cc1)c1ccccn1` (configuration not stated) here?
Answer: The Potency was “inactive”.

Question: For `Nc1nc2ccc([N+](=O)[O-])cc2s1`, which Potency is on record?
Answer: The Potency was “inactive”.
